From the supplement of paper PMC9446081
± gives the standard deviation of the averaged measurements.

Each compound was assayed against MurC (UniProt C4ZRI6) (assay: relative enzymatic activity vs untreated control (fraction); higher = less inhibition). Conditions: 100 µM; incubation time: 2 h at 37 C.
Method: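 In vitro enzymatic inhibition assays (ProFoldin kits) for 12 purified essential E. coli enzymes or complexes, each treated with 218 active antibacterial compounds at 100 µM for 2 h at 37°C. Read-outs were fluorescence or absorbance (phosphate detection, dye binding), converted to activity via standard curves and expressed relative to untreated DMSO controls.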

Chain of MurC (C4ZRI6 whole entry, looked up): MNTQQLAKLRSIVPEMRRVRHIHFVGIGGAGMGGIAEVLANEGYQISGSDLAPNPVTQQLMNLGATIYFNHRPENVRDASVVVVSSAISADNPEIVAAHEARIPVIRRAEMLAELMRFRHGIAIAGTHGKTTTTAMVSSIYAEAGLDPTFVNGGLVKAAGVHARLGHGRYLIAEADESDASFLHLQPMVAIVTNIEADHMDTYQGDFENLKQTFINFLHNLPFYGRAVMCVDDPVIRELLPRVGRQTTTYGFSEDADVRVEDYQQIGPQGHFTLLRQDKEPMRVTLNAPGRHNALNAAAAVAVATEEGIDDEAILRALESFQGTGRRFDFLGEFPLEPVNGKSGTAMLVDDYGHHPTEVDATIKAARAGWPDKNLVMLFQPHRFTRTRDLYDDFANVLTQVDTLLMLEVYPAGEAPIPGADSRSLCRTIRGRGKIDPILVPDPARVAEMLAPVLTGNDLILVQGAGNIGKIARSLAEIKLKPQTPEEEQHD

Row | Structure (SMILES) | relative enzymatic activity
1 | COc1c(N2CCNC(C)C2)c(F)cc2c(=O)c(C(=O)O)cn(C3CC3)c12 (stereo not given) | 1 ± 0.027
2 | CN[C@@H]1[C@H](O)[C@H](NC)[C@H]2O[C@@]3(O)C(=O)C[C@@H](C)O[C@H]3O[C@@H]2[C@H]1O | 0.955 ± 0.11
3 | CON=C(C(=O)NC1C(=O)N2C(C(=O)O)=C(CSC(=O)c3ccco3)CSC12)c1csc(N)n1.Cl (stereo not given) | 0.89 ± 0.22
4 | CO/N=C(\C(=O)N[C@@H]1C(=O)N2C(C(=O)O)=C(CSC(=O)c3ccco3)CS[C@H]12)c1csc(N)n1 | 0.977 ± 0.095
5 | NCC1OC(OC2C(N)CC(N)C(OC3OC(CO)C(O)C(N)C3O)C2O)C(N)C(O)C1O.O=S(=O)(O)O (stereo not given) | 1.04 ± 0.018
6 | NCCC(O)C(=O)NC1CC(N)C(OC2OC(CN)C(O)C(O)C2O)C(O)C1OC1OC(CO)C(O)C(N)C1O.O (stereo not given) | 1.0305 ± 0.00019
7 | CC1(C)S[C@@H]2[C@H](NC(=O)[C@H](N)c3ccccc3)C(=O)N2[C@H]1C(=O)OCOC(=O)[C@@H]1N2C(=O)C[C@H]2S(=O)(=O)C1(C)C | 1.08 ± 0.1
8 | CCC(C)CCCCC(=O)NC(CCN)C(=O)NC(C(=O)NC(CCN)C(=O)NC1CCNC(=O)C(C(C)O)NC(=O)C(CCN)NC(=O)C(CCN)NC(=O)C(CC(C)C)NC(=O)C(Cc2ccccc2)NC(=O)C(CCN)NC1=O)C(C)O.O=S(=O)(O)O (stereo not given) | 0.986 ± 0.057
9 | CN[C@H]1CN(c2ccc3c(=O)c(C(=O)O)cn(-c4nccs4)c3n2)C[C@@H]1OC | 1.035 ± 0.0069
10 | COC1(NC(=O)CSCC#N)C(=O)N2C(C(=O)[O-])=C(CSc3nnnn3C)CSC21.[Na+] (stereo not given) | 1.59 ± 0.09
11 | O=C(NC(CO)C(O)c1ccc([N+](=O)[O-])cc1)C(Cl)Cl (stereo not given) | 1.04 ± 0.033
12 | COc1cc2c(cc1OC)C(=O)C(CC1CCN(Cc3ccccc3)CC1)C2.Cl (stereo not given) | 0.993 ± 0.29
13 | NC[C@H]1O[C@H](O[C@H]2[C@H](O)[C@@H](O[C@H]3O[C@H](CO)[C@@H](O)[C@H](N)[C@H]3O)[C@H](N)C[C@@H]2N)[C@H](N)C[C@@H]1O | 0.918 ± 0.078
14 | CO[C@@]12[C@@H]3N[C@@H]3CN1C1=C(C(=O)C(N)=C(C)C1=O)[C@@H]2COC(N)=O | 1.08 ± 0.11
15 | COC1C=COC2(C)Oc3c(C)c(O)c4c(O)c(c5c(nc6cc(C)ccn65)c4c3C2=O)NC(=O)C(C)=CC=CC(C)C(O)C(C)C(O)C(C)C(OC(C)=O)C1C (stereo not given) | 0.715 ± 0.08
16 | C[C@H]1COc2c(C3(N)CC3)c(F)cc3c(=O)c(C(=O)O)cn1c23 | 1.01 ± 0.03
17 | CO/N=C(\C(=O)N[C@@H]1C(=O)N2C(C(=O)O)=C(CSc3nnnn3C)CS[C@H]12)c1csc(N)n1 | 1.05 ± 0.082
18 | CC(N)O.Cc1cc(CC(C)CC(C)(C)C)n(O)c(=O)c1 (stereo not given) | 1.11 ± 0.024
19 | COc1ccc2c(c1OC)C(=O)OC2C1c2c(cc3c(c2OC)OCO3)CCN1C.Cl (stereo not given) | 1.45 ± 0.16
20 | CN(C)c1ccc(O)c2c1C[C@H]1C[C@H]3[C@H](N(C)C)C(=O)[C@@H](C(N)=O)C(=O)[C@@]3(O)C(=O)[C@H]1C2=O | 1.11 ± 0.018

Row | Structure (SMILES) | relative enzymatic activity
21 | CN(C)c1ccc(O)c2c1C[C@H]1C[C@H]3[C@H](N(C)C)C(=O)C(C(N)=O)=C(O)[C@@]3(O)C(=O)[C@H]1C2=O | 0.99 ± 0.069
22 | COC12C(COC(N)=O)C3=C(C(=O)C(C)=C(N)C3=O)N1CC1NC12 (stereo not given) | 0.719 ± 0.092
23 | Cn1nnnc1SCC1=C(C(=O)[O-])N2C(=O)C(NC(=O)C(O)c3ccccc3)C2SC1.[Na+] (stereo not given) | 1.091 ± 0.0095
24 | Cc1oc(=O)oc1CN1CCN(c2cc3c(cc2F)c(=O)c(C(=O)O)c2n3C(C)S2)CC1 (stereo not given) | 0.821 ± 0.066
25 | CCCC[P+](CCCC)(CCCC)Cc1ccc(NC(=O)[C@H](Cc2ccc3ccccc3c2)N/C(=N/C2CCCCC2)NC2CCCCC2)cc1 | 0.557 ± 0.44
26 | Oc1c(Cl)cc(Cl)c2cccnc12 | 0.928 ± 0.088
27 | Cc1cc(O)c(C(=O)NC(C(=O)NC2C(=O)N3C(C(=O)O)=C(CSc4nnnn4C)CSC23)c2ccc(O)cc2)cn1 (stereo not given) | 0.971 ± 0.12
28 | CO/N=C1\CN(c2nc3c(cc2F)c(=O)c(C(=O)O)cn3C2CC2)C[C@@H]1CN | 0.717 ± 0.047
29 | NC(=O)[C@@H]1C(=O)C[C@@H]2C[C@@H]3Cc4cccc(O)c4C(=O)[C@@H]3C(=O)[C@]2(O)C1=O | 1.17 ± 0.092
30 | CON=C(C(=O)NC1C(=O)N2C(C(=O)[O-])=C(COC(C)=O)CSC12)c1csc(N)n1.[Na+] (stereo not given) | 0.961 ± 0.082
31 | O=C1OCCN1N=Cc1ccc([N+](=O)[O-])o1 | 1.03 ± 0.054
32 | CC1COc2c(N3CCN(C)CC3)c(F)cc3c(=O)c(C(=O)O)cn1c23 (stereo not given) | 0.983 ± 0.042
33 | CNC1C(OC2C(OC3C(O)C(O)C(NC(=N)N)C(O)C3NC(=N)N)OC(C)C2(O)CO)OC(CO)C(O)C1O.O=S(=O)(O)O (stereo not given) | 1.1 ± 0.059
34 | C=CC1=C(C(=O)O)N2C(=O)C(NC(=O)C(=NO)c3csc(N)n3)C2SC1 (stereo not given) | 0.997 ± 0.02
35 | O=C(O)c1cn(C2CC2)c2cc(N3CCNCC3)c(F)cc2c1=O | 1.03 ± 0.014
36 | COC1=C(N)C(=O)c2nc(-c3nc(C(=O)O)c(C)c(-c4ccc(OC)c(OC)c4O)c3N)ccc2C1=O | 1.31 ± 0.37
37 | CCC(C)C1NC(=O)C(CCNCS(=O)(=O)[O-])NC(=O)C(NC(=O)C(CCNCS(=O)(=O)[O-])NC(=O)C(NC(=O)C(CCNCS(=O)(=O)[O-])NC(=O)CCCCC(C)C)C(C)O)CCNC(=O)C(C(C)O)NC(=O)C(CCNCS(=O)(=O)[O-])NC(=O)C(CCNCS(=O)(=O)[O-])NC(=O)C(C(C)CC)NC1=O.[Na+].[Na+].[Na+].[Na+].[Na+] (stereo not given) | 1.05 ± 0.03
38 | COC(=O)N/N=C/c1c[n+]([O-])c2ccccc2[n+]1[O-] | 1 ± 0.079
39 | CON=C(C(=O)NC1C(=O)N2C(C(=O)O)=C(C[N+]3(C)CCCC3)CSC12)c1csc(N)n1.[Cl-] (stereo not given) | 0.984 ± 0.032
40 | CCCCCCCCCCCCCCCC[N+](C)(C)Cc1ccccc1.[Cl-] | 0.176 ± 0.051
